From the supplement of paper PMC6555819

system: LXRa homodimer (NR concentration 270 nM); assay: PBM binding z-score (relative to random genomic background probes); higher = stronger binding; sequences stand for … in GC…GCGATTGACAGCGTAGAATGAAGG
Outline: (§1)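 Antibodies against each partner of ligand-free nuclear receptor dimers (one per run) detected binding on custom Agilent 4×180K protein-binding microarrays after 1 h incubation. The double-stranded probes had 34-nt variable regions carrying direct-repeat seeds, single-nucleotide variants, half-site ablations and random human genomic background sequences. Binding z-scores, from regression-normalized fluorescence, use the random background probes as reference.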

| Sequence | PBM binding z-score |
| --- | --- |
| ATCGAAAGGTCGTGAGGTGTGTATACAGAAAGGC | 0.0507 |
| GGAACGAGGGCAAAGGTGATAGCATCTGTCGACG | -0.402 |
| ATATGGAGGTTAAGGGTCATTCAGGTTGGTTCGC | 3.97 |
| ATCGAAAGGTCGTGAGGTGACTATACAGAAAGGC | 0.422 |
| CGTCAAAGTTCAACTAAGGTAACTTAAAGCACGC | 4.42 |
| CGGCCAAGGTCAAAGGTCAGTGAAGAGATGACGG | 2.81 |
| ATCTCTAGGTAAAGGTCAGTGAAAGATCGATAGA | 1.74 |
| CGTCCAAGGTCATAAGAGGTCAGTGAAGACAGAT | 5.88 |
| CCTAGTTGGCCAAGGTCACACACGCTATAGGTAC | 1.6 |
| CCTTACGGGTCACGGGGTTATAGCACGACGAGCG | 0.321 |
| TAGCCTAGGTCATTCAGGGGTCAGTATAGAAAGC | 3.94 |
| TCTAGTTGGTTACGGAGGTCACACACGACGGGTA | 3.06 |
| AATACAGGGTCGCTAGGCCAGAGTAGGTACGAAT | -0.204 |
| ATACCAAGGTGATCGTGAGTTCGTTGATACTAAC | 0.426 |
| CGTCCAAGGTCAATGCTAGGTCACTGAAAGCATT | 3.98 |
| TTACCAAGGTCAGCTGAGGTCGTTGATCCAACTC | 2.43 |
| ATCGAAAGGTCGACGAGTTGAGTATACACCGTTT | 0.0436 |
| TTACAAAGGTGAGCTGAGGTCGTTGATCCAACTC | -0.299 |
| GGAACGAGGGCATTCGAGTTGATAGCATGGCGAT | -0.481 |
| CCGACTGGGGCAAAGGTTACCACACTCAGTACGA | 0.137 |

| Sequence | PBM binding z-score |
| --- | --- |
| CGTCAAAGTTCAACTAATGTAACGTAAAGCACGC | 4.93 |
| CCTTACGGGTCACTCTAGGTTATAGCATCGGAGT | 1.83 |
| GCTTACGGGTCAAAGGTTATAGTATGAATAGAAT | 0.73 |
| CCTACAGGGCCAAAGGTCATTGATTCCAATGCTC | 4.04 |
| TAGCCTAGGTCATGGGCCAGTTTACCACGCGAAC | 0.503 |
| CGTCCAAGGTAAGAGAGGTCAGTGAATGCCGAGT | 1.66 |
| CCGACGGGGGCAGAAAGGTTACCATACCATCCGG | 0.333 |
| CCTACTGGGCCAAAGGTCAGTGATTCCAATGCTC | 1.1 |
| AGTCAAAGTTCATCTTGGTAACGTAAGATATGCT | 5.97 |
| ATACCAAGGTTATCGTGAGGTCGTTGATACTAAC | 2.28 |
| TCTCGGAGGTCACGAAGGTCAGAGCTTTCCAGAG | 3.52 |
| CCTTGCGGGTCACTGACAGGTTATAGCATTTGGA | 0.0362 |
| CTCGAAAGGTCGTCCTCAGGTGAGTATACCAAAC | 0.547 |
| CAAACTAGGTCACCGGAAAGTCAAAGTCCGCATG | 0.834 |
| TAGCCTAGGTCATTCAGGGGCCAGAATAGAAAGC | 0.569 |
| CACACTAGGTCAAGAGGTCAAAGTCCGCTTCCCG | 7.43 |
| CTCGAAAGGTCGTGCTCAGGTGAGTATGCCAAAC | 0.0245 |
| CAAACTAGGTCACAGAGGTCGAAGTCCGTGCGTA | 1.74 |
| CGTCCAAGGTCAGAGAGGTCATTGAATGCCGAGT | 6.22 |

system: LXRb:RXRa (NR concentration 270 nM, RXRa partner concentration 90 nM); assay: as above
Outline: as §1

| Sequence | PBM binding z-score |
| --- | --- |
| ATCGAAAGGTCGTGAGGTGTGTATACAGAAAGGC | 3.03 |
| GGAACGAGGGCAAAGGTGATAGCATCTGTCGACG | 1.23 |
| ATATGGAGGTTAAGGGTCATTCAGGTTGGTTCGC | 5.2 |
| ATCGAAAGGTCGTGAGGTGACTATACAGAAAGGC | 3.45 |
| CGTCAAAGTTCAACTAAGGTAACTTAAAGCACGC | 4.16 |
| CGGCCAAGGTCAAAGGTCAGTGAAGAGATGACGG | 6.59 |
| ATCTCTAGGTAAAGGTCAGTGAAAGATCGATAGA | 3.42 |
| CGTCCAAGGTCATAAGAGGTCAGTGAAGACAGAT | 7.04 |
| CCTAGTTGGCCAAGGTCACACACGCTATAGGTAC | 3.73 |
| CCTTACGGGTCACGGGGTTATAGCACGACGAGCG | 4.81 |
| TAGCCTAGGTCATTCAGGGGTCAGTATAGAAAGC | 5.72 |
| TCTAGTTGGTTACGGAGGTCACACACGACGGGTA | 3.14 |
| AATACAGGGTCGCTAGGCCAGAGTAGGTACGAAT | 0.525 |
| ATACCAAGGTGATCGTGAGTTCGTTGATACTAAC | 0.294 |
| CGTCCAAGGTCAATGCTAGGTCACTGAAAGCATT | 4.6 |
| TTACCAAGGTCAGCTGAGGTCGTTGATCCAACTC | 4.31 |
| ATCGAAAGGTCGACGAGTTGAGTATACACCGTTT | 2.75 |
| TTACAAAGGTGAGCTGAGGTCGTTGATCCAACTC | 1.68 |
| GGAACGAGGGCATTCGAGTTGATAGCATGGCGAT | -0.0953 |
| CCGACTGGGGCAAAGGTTACCACACTCAGTACGA | 2.27 |

| Sequence | PBM binding z-score |
| --- | --- |
| CGTCAAAGTTCAACTAATGTAACGTAAAGCACGC | 4.21 |
| CCTTACGGGTCACTCTAGGTTATAGCATCGGAGT | 5.58 |
| GCTTACGGGTCAAAGGTTATAGTATGAATAGAAT | 5.84 |
| CCTACAGGGCCAAAGGTCATTGATTCCAATGCTC | 4.71 |
| TAGCCTAGGTCATGGGCCAGTTTACCACGCGAAC | 2.26 |
| CGTCCAAGGTAAGAGAGGTCAGTGAATGCCGAGT | 1.72 |
| CCGACGGGGGCAGAAAGGTTACCATACCATCCGG | 4.22 |
| CCTACTGGGCCAAAGGTCAGTGATTCCAATGCTC | 3.34 |
| AGTCAAAGTTCATCTTGGTAACGTAAGATATGCT | 4 |
| ATACCAAGGTTATCGTGAGGTCGTTGATACTAAC | 2.93 |
| TCTCGGAGGTCACGAAGGTCAGAGCTTTCCAGAG | 5.6 |
| CCTTGCGGGTCACTGACAGGTTATAGCATTTGGA | 2.95 |
| CTCGAAAGGTCGTCCTCAGGTGAGTATACCAAAC | 3.32 |
| CAAACTAGGTCACCGGAAAGTCAAAGTCCGCATG | 2.79 |
| TAGCCTAGGTCATTCAGGGGCCAGAATAGAAAGC | 3.21 |
| CACACTAGGTCAAGAGGTCAAAGTCCGCTTCCCG | 5.8 |
| CTCGAAAGGTCGTGCTCAGGTGAGTATGCCAAAC | 3.2 |
| CAAACTAGGTCACAGAGGTCGAAGTCCGTGCGTA | 3.62 |
| CGTCCAAGGTCAGAGAGGTCATTGAATGCCGAGT | 5.74 |
